Laboratory results from PubChem BioAssay (NCI).
About 83,000 compounds went through this panel and 20% of them were active in at least one assay; those are over-represented in the sample as a whole.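 96-well plates, one dose, 48 hours. Percent growth reported; active if below 10.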 Calls of active or inactive are those of the source.

Test system: HL-60(TB) leukemia
Assay: NCI-60 one-dose screen, 48 h (100 = growth as untreated, 0 = no growth, -100 = all killed)
Conditions: 10 µM unless noted

SMILES | growth
O=c1[nH][n+](-c2ccc(Br)cc2)no1 | 20.2% (inactive)
COc1cc(-c2nn(-c3cccc(NC(=O)Nc4cccc(C(F)(F)F)c4)c3)cc2-c2ccncc2)ccc1Cl | -18.7% (active)
C=C(C)[C@@H]1CC[C@]2(CO)CC[C@]3(C)[C@H](CC[C@@H]4[C@@](C)(CCCN)[C@H](C(=C)C)CC[C@]43C)[C@@H]12 | -54.7% (active)
Cn1cc(-c2csc(-c3cn(C)c4ncccc34)n2)c2ccccc21 | -3.85% (active)
COc1cc2c(cc1C)NC(=O)/C2=C\c1c[nH]c2ccccc12 | 47.5% (inactive)
Cc1ccc(N=Nc2c(N)nc(N)[nH]c2=O)cc1C | 97.3% (inactive)
CC([C@H]1CCC2C3CCC4C(=O)C(NC=O)=CC[C@]4(C)C3CC[C@@]21C)N(C)C (stereo not given in full) | 1.54% (active)
Clc1nc(Cl)c2ncn(C/C=C\Cn3cnc4c(Cl)nc(Cl)nc43)c2n1 | -70.2% (active)
CN1CCN(c2c(F)cc(NC3=C(Cl)C(=O)c4ncccc4C3=O)cc2F)CC1 | -24.7% (active)
CCOC(=O)c1ccccc1NC(c1ccccc1)c1ccc2cccnc2c1O (stereo not given) | 3.54% (active)
O=C(Nc1cccc(NC(=O)C2CCCCC2)c1)c1ccccn1 | 95.4% (inactive)
COC(=O)c1cc(-c2cc(OC)c(OC)c(OC)c2)[nH]c1N/N=C/c1c(Cl)cccc1Cl | 134% (inactive)
CC(C)c1cc(C(C)C)c(S(=O)(=O)Oc2ccc(NC(=O)c3ccc(Cl)cc3)cc2)c(C(C)C)c1 | 16.9% (inactive)
Cc1cc(=NO)cc(C)n1O | 81.6% (inactive)
CCC1S/C(=N\N=C(\C)c2cc3cc(Cl)ccc3o2)N(c2ccccc2)C1=O (stereo not given) | 103% (inactive)
C=C1C(=O)O[C@H]2[C@H]1CC/C(COC(=O)C(=O)c1c[nH]c3ccccc13)=C\CC[C@@]1(C)O[C@@H]21 | -46.5% (active)
CCCCCCCCCCCC(=O)[O][Sn]([CH2]CCC)([CH2]CCC)[CH2]CCC | -44.1% (active)
COc1cc2c(c(OC)c1OC)CCC(c1cccc(C(=O)Nc3ccc(Br)cc3)c1)O2 (stereo not given) | 73.1% (inactive)
Cc1cccc(N2CCN(CC(O)COc3ccc(Cl)cc3)CC2)c1 (stereo not given) | 123% (inactive)
CCN(CC)CCCC(C)Nc1ccnc2ccc(Oc3ccccc3)cc12 (stereo not given) | 72.6% (inactive)
Cc1c(C(=O)Nc2ccccc2F)sc2c(=O)[nH]cnc12 | 83.2% (inactive)
Nc1c(C(=O)Nc2cccc3ccccc23)sc2nc3c(cc12)CCCCC3 | -25.9% (active)
O=c1c(F)cn(Cc2ccccc2CCl)c(=O)n1Cc1ccccc1CCl | -63.6% (active)
Oc1c(I)cc(I)cc1CNCc1ccccn1 | 20.2% (inactive)
CCCCCCN(CCCCCC)c1ccc(/C=C2/SC(=O)NC2=O)c(C)c1 | 77.1% (inactive)
